From PubChem BioAssay AID1259415 (National Center for Advancing Translational Sciences (NCATS), 2018)
“And” between values parts separate entries of the source, which are not always exact repeats. Equal values may be shown once. In all, about 410,000 compounds went through this assay and about 18,000 (4.4%) were called active. Inconclusive results (about 7%) are left out. Cut-off read from the data, not from the text of the source: active = activity change below about -60%; inconclusive = no clear call, values can overlap the other calls; inactive = above about -39%. The sample as a whole holds a higher share of actives than the screen did.

Experiment: qHTS Assay for inhibitors of the human cytomegalovirus (HCMV)
Conditions: HFF cells, HCMV-luciferase reporter, 72 h; at 57.5 µM; active compounds read low
Method in brief: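 After 16 h attachment at 37C, HFF cells received test compound and HCMV-luciferase (1 PFU/cell); reporter luminescence read 72 h later, data normalized against buffer-only and known inhibitor Salinomycin.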
% is set by controls: 0 for no effect and ±100 for the full control effect.

Structure (SMILES)	activity change, negative = inhibition
CCOC(=O)c1ccc(NC(=O)c2csc3c2CCCCC3)cc1	26.3% (inactive)
Cc1cc(C)cc(Oc2nc3c(C)cccn3c(=O)c2/C=C(\C#N)C(=O)NC2CCS(=O)(=O)C2)c1 (stereo unspecified)	44.8% (inactive)
Cc1ccc(Nc2nc3ccccc3nc2-n2nc(C)cc2C)c(Cl)c1	2.84% (inactive)
Cc1cccc(N2CCN(C(=O)COCc3cc(-c4ccc5c(c4)OCO5)on3)CC2)c1C	10.8% (inactive) and 0.0657% (inactive)
CCOc1ccc(-c2cc3c(=O)n(CC(=O)NCc4ccc(OC)cc4)ccn3n2)cc1	78.4% (inactive)
CCc1cccc(NC(=O)CSc2nccn2C)c1	73.7% (inactive)
Cc1ccccc1-n1c(=O)c2ccccc2n(Cc2ccc(F)cc2)c1=O	-13.5% (inactive)
Cc1cc(C)c(/C=C/c2onc(C)c2S(=O)(=O)N2CCC(C(=O)Nc3ccc(Cl)cc3C)CC2)c(C)c1	-20.3% (inactive)
Cc1ccc2oc3c(c(=O)c2c1)C(c1ccc([N+](=O)[O-])cc1)N(CCCN1CCOCC1)C3=O (stereo unspecified)	40.9% (inactive)
COc1cc(C2NC(=O)NC(c3ccccc3)=C2C(C)=O)c(Br)cc1OCC(N)=O (stereo unspecified)	-0.681% (inactive)
COc1cccc(Nc2nc3ccccc3c3nncn23)c1	15% (inactive)
CC(C)CN(Cc1c(O)ccc2c(=O)c(-c3ccccc3)coc12)CC(C)C	-72.9% (active)
Cc1ccc(CNC(=O)CCc2c(C)nc3nc(CNC(=O)OC(C)(C)C)nn3c2C)cc1	-10.3% (inactive)
Cc1ccc(C(=O)N2CCc3cc(CNC(=O)c4ccc(Br)cc4)ccc32)cc1	-17.7% (inactive)
CCCn1ccc2c(OCC(=O)NCc3ccc(F)cc3)cccc2c1=O	13.2% (inactive)
Oc1ccc(Br)cc1/C=N/Nc1ccccn1	-97% (active)
COc1ccc(Cn2c(C(=O)O)c(CNCCc3cccs3)c3ccc(OC)cc32)cc1	-4.9% (inactive)
O=C(N/N=C/c1ccc(Br)o1)c1cncc(Br)c1	-102% (active)
COc1ccc(CCNC(=O)Cn2c(=O)n(-c3ccccc3)c(=O)c3c(C)c(C)sc32)cc1OC	-11.6% (inactive)

Structure (SMILES)	activity change, negative = inhibition
CN(C)S(=O)(=O)c1cccc(NC(=O)COC(=O)C2(c3ccccc3F)CCCC2)c1	-26.2% (inactive)
CN(Cc1ccccc1)C(=O)c1cc2c(=O)n(C)c3ccccc3c2s1	2.36% (inactive)
CCCN1CN=C(NS(=O)(=O)c2ccc(NC(C)=O)cc2)NC1	-18.1% (inactive)
CN(c1ccccc1)S(=O)(=O)c1cc(C(=O)N2CCN(c3ncccn3)CC2)ccc1Cl	-61.7% (active)
CCCCC(O)(CCCC)C(=O)NN(C(=O)CCl)c1ccccc1	-94.6% (active)
Cc1coc(C)c1C(=O)CC1(O)C(=O)N(C)c2ccc(Cl)cc21 (stereo unspecified)	0% (inactive)
Cc1cccc(NC(=O)Nc2cccc(Oc3c(F)c(F)c(F)c(F)c3F)c2)c1	-76.5% (active)
CC1CCCN(S(=O)(=O)c2ccc3[nH]c(=O)cc(C(=O)NCCc4ccc(Cl)cc4)c3c2)C1 (stereo unspecified)	-16.9% (inactive)
COC(=O)C1C(=O)NCC1c1ccc(OC)cc1 (stereo unspecified)	19.2% (inactive)
CCOc1ccc(N(CC(=O)NCCc2ccc(OC)cc2)S(C)(=O)=O)cc1	-24% (inactive)
CCc1ccc(CNCc2c(C(=O)O)n(Cc3ccc(F)cc3Cl)c3cc(OC)ccc23)cc1	15.2% (inactive)
Cc1ccc(C)c(S(=O)(=O)c2nnn3c2nc(N2CCOCC2)c2sccc23)c1	28.6% (inactive)
Cc1ccccc1Nc1c([N+](=O)[O-])ccc2nonc12	-2.44% (inactive)
COc1cccc(NC(=O)N(Cc2cn(C)c3ccccc23)C2CCCCCC2)c1	-105% (active)
CSc1nc(=O)c2c(n1C)NC(=O)CC2c1ccccc1OC(C)C (stereo unspecified)	-11% (inactive)
CC1=NN(C(=O)CCCc2ccccc2)C(O)(C(F)(F)F)C1 (stereo unspecified)	-24.1% (inactive)
Cc1cc(C)cc(OCC(=O)Nc2c(C(=O)c3ccccc3)oc3ccccc23)c1	0.353% (inactive)
CCc1ccc(OCC(=O)OCC(=O)c2c(N)n(C)c(=O)n(C)c2=O)cc1	-68.3% (active)
CCOC(=O)C1CCCN(S(=O)(=O)c2cc(-c3cc(C)no3)ccc2OC)C1 (stereo unspecified)	-10% (inactive)

Structure (SMILES)	activity change, negative = inhibition
O=C(Nc1ccccc1Cl)/C(Cl)=C(\Cl)S(=O)c1ccccc1 (stereo unspecified)	-100% (active)
Cc1ccc(S(=O)(=O)N(C)CC(=O)N2CCc3ccccc32)cc1	-22.7% (inactive)
Cc1ccccc1Cn1nc(C)c(NC(=O)c2cc(-c3ccc(F)cc3)on2)c1C	-10.2% (inactive)
O=C(c1ccc(N2CCOCC2)c([N+](=O)[O-])c1)N1CCN(S(=O)(=O)c2cccs2)CC1	5.8% (inactive)
COc1cc(Cl)c(C)cc1NC(=O)CSc1nnc(CN2CCCC2)o1	-9.81% (inactive)
COc1cc(OC)cc(C(=O)N[C@H](C(=O)Nc2nc3ccccc3[nH]2)C(C)C)c1	-77% (active)
OCCCNc1nccc(-c2cc(Nc3cccc(Cl)c3)ncn2)n1	-97.8% (active)
O=C(CCC1CCCN(C(=O)c2ccc(F)c(F)c2)C1)N1CCN(c2ccccn2)CC1 (stereo unspecified)	-29.8% (inactive)
CCOc1ccc(NC(=O)c2c(NC(=O)Cc3ccccc3)sc3c2CCC(C)C3)cc1 (stereo unspecified)	-34.6% (inactive)
O=C(CSc1nc(C2CC2)nc2ccccc12)Nc1ccc2c(c1)OCCO2	-71.4% (active)
CCCN(CCC)CCCNC(=O)Cn1cc2c(n1)-c1c(oc(C(=O)N3CCCC3)c1C)CC2	-39.7% (inactive)
COc1ccc(NS(=O)(=O)c2cccc(C(=O)NCCc3ccc(S(N)(=O)=O)cc3)c2)cc1	-1.91% (inactive)
Cc1ccc(C)c(N2CCN(CCCNC(=O)Nc3ccc(Cl)cc3)CC2)c1	-76.9% (active)
CC(=O)Nc1ccc(NC(=O)CSc2nnc3c4cc(Br)ccc4n(C)c3n2)cc1	38.8% (inactive)
Cc1ccc(C(=O)Nc2ccc(C(=O)O)cc2)cc1S(=O)(=O)Nc1ccccc1	6.44% (inactive)
O=C(CN1CCN(c2ccccc2O)CC1)NC(=O)NCc1ccccc1	-4.33% (inactive)
CC(C)(C)NC(=O)CSc1nc(-c2ccc(F)cc2)cc(C(F)(F)F)n1	-8.55% (inactive)
COc1cccc(CNC(=O)C(=O)NCC(c2cccs2)S(=O)(=O)c2ccccc2)c1 (stereo unspecified)	-19.1% (inactive)
